Rows were chosen to be rich in hits. Some 1.8% of all compounds tested hit in one or more screens of this group.
RAD54 inh – inhibitors of human RAD54 branch migration. 0.14% of 360,000 active. RAD54 Holliday junction branch migration, FAM/BHQ fluorescence. Q92698. inhibition, % at 10.4 µM. AID 602329;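 active means mean normalized replicate activity at least 40 and at least half of replicates scoring 40 or more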;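 further: 0% = median of neutral control wells and 100% = median of positive control wells; inhibitors cause a drop in the FAM fluorescence signal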
Target sequence (Q92698 whole entry, looked up): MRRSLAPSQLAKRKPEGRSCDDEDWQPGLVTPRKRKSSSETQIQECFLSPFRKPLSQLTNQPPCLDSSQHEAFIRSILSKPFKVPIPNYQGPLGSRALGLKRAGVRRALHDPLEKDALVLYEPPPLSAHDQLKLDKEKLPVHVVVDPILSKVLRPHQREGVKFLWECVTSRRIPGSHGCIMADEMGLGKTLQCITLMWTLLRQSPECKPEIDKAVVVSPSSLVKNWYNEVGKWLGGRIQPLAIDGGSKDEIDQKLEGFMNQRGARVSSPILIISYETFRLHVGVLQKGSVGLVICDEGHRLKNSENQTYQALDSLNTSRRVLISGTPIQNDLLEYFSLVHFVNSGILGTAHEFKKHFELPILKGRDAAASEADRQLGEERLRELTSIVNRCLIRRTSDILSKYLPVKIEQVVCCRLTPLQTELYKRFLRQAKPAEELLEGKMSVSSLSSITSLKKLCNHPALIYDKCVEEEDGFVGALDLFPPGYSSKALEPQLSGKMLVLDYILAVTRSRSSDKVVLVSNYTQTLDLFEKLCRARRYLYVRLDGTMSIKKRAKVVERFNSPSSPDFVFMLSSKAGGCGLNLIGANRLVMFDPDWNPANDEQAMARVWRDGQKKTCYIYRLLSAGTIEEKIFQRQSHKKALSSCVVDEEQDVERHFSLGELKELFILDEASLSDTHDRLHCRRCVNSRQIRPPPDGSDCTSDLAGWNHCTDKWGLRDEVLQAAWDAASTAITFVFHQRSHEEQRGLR
GSIS activator – GLuc luminescence reporter in INS-1E cells, primary screen for activators of glucose-dependent secretion of insulin. INS-1E GLuc reporter insulin secretion, 2-3 h. activation, % at 16.6 µM. 0.61% of 370,000 active;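 active means lowest replicate activation of at least 40%, so every replicate reaches that level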;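 further: 0% = median of neutral control wells and 100% = median of IBMX positive control wells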
RAD52 inh – inhibitors of human RAD52 DNA annealing | recombinant RAD52 DNA annealing, FRET fluorescence | 0.46% of 360,000 active | P43351 | inhibition, % at 18.7 µM | AID 651710;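 active means every replicate showing at least 50% inhibition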
EWS-Fli inh – inhibitors of EWS/Fli oncoprotein transcriptional activity; A673 NR0B1-luciferase reporter, viability-normalised; inhibition, % at 12.6 µM; 0.67% of 350,000 active; AID 651661;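 active means mean inhibition of at least 50% after viability correction, with every replicate also passing that limit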;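 further: firefly luciferase signal divided by Alamar Blue viability fluorescence both relative to DMSO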
LGR2 antag – Drosophila LGR2 receptor signaling inhibition; 0.35% of 380,000 active; HEK293 LGR2, CRE-luciferase, bursicon-stimulated, 4 h; inhibition, % at 9.99 µM;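 active means drop in luminescence signal, shown as inhibition above about 50% in the replicate tests, limit read from the data, passing the limit was not always enough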;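 further: agonist challenge used bursicon conditioned medium at about half maximal strength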
F508del corr – correctors of CFTR F508del function in bronchial epithelial cells | CFBE cells, YFP halide quenching; stimulated with forskolin plus potentiator P3; % fluorescence drop versus neutral controls | activity (quench increase), % at 7.58 µM | 0.36% of 350,000 active | AID 720511;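 active means mean added fluorescence quench of at least 8% versus neutral control, with both replicates also reaching 8%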;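 further: cells transiently co-express mutant CFTR-F508del with the halide-sensitive YFP; corrector assay measuring rescue of mutant channel to the surface after 24 h compound exposure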
* = called active by the depositor.

How did COC(=O)c1nnn(-c2nc(N(C)C)nc(N(C)C)n2)c1C do in these assays?
RAD54 inh: 0; GSIS activator: 8; RAD52 inh: 5; EWS-Fli inh: 11; LGR2 antag: 0; F508del corr: -6

How did C[C@H](O)C#Cc1ccc2c(c1)O[C@H](CN(C)C(=O)C1CC1)[C@H](C)CN([C@H](C)CO)S2(=O)=O do in these assays?
RAD54 inh: -4; GSIS activator: 6; RAD52 inh: 18; EWS-Fli inh: -5; LGR2 antag: 0; F508del corr: -1

How did O=[N+]([O-])c1ccc(/C=N/n2c(-c3cccnc3)n[nH]c2=S)cc1 do in these assays?
RAD54 inh: -6; GSIS activator: 1; LGR2 antag: 3

How did COc1cccc2c1C1COC3C4CC(C(=O)O)C(C(C2)N13)N4C (centres undefined) do in these assays?
GSIS activator: 15; RAD52 inh: -18; EWS-Fli inh: 72*; LGR2 antag: 1; F508del corr: 2

Results for CN(C)c1ccccc1-c1csc(N2CCC(C(N)=O)CC2)n1 ?
RAD54 inh: 2; RAD52 inh: -7; EWS-Fli inh: -139; LGR2 antag: -36; F508del corr: 0

Results for COc1cc(-c2noc(C)c2C#Cc2ccsc2)cc(OC)c1OC ?
RAD54 inh: 12; GSIS activator: 2; RAD52 inh: -2; EWS-Fli inh: 59*; LGR2 antag: -2; F508del corr: 11*

How did Cc1ccc(Nc2ncnc3sccc23)c(C)c1 do in these assays?
RAD54 inh: -3; GSIS activator: 42*; RAD52 inh: -12; EWS-Fli inh: -57; LGR2 antag: -37; F508del corr: 2

What do the screens show for `COc1ccc(N)cc1S(=O)(=O)Nc1ccccc1Cl`?
GSIS activator: -3; RAD52 inh: -10; EWS-Fli inh: -19; LGR2 antag: 8; F508del corr: 1

What do the screens show for `COc1ccc(-c2ccc(-c3noc(-c4ccco4)n3)c(OC)n2)cc1`?
RAD54 inh: 0; GSIS activator: 55*

How did Cc1occc1C(=O)N/N=C/c1c(O)ccc2ccccc12 do in these assays?
RAD54 inh: 8; GSIS activator: -9; RAD52 inh: -20; EWS-Fli inh: -39; LGR2 antag: -39; F508del corr: 10*

How did Cc1cccc(-c2nc3cc(NC(=O)C4CCCO4)ccc3o2)c1 (centres undefined) do in these assays?
GSIS activator: -1; LGR2 antag: 59*

What do the screens show for `CS(=O)(=O)Nc1ccc2c(c1)[C@@H]1C[C@H](CC(=O)NCc3ccccc3F)O[C@H](CO)[C@@H]1O2`?
RAD54 inh: 4; GSIS activator: -3; RAD52 inh: 9; EWS-Fli inh: -6; LGR2 antag: 11; F508del corr: -3

Results for COCCOC(=O)N1C(=O)[C@@]2(c3cc(C#CCCO)ccc31)[C@H](C(=O)N1CCN(c3ncccn3)CC1)[C@H]1C(=O)O[C@H](c3ccccc3)[C@H](c3ccccc3)N1[C@@H]2c1ccccc1OCCO ?
RAD54 inh: 3; RAD52 inh: 19; EWS-Fli inh: -6; F508del corr: 0

What do the screens show for `COc1ccc(NC(=O)Cn2c(C)cc(=O)c3ccccc32)cc1`?
RAD54 inh: 6; GSIS activator: -14; RAD52 inh: -10; EWS-Fli inh: 8; LGR2 antag: 12; F508del corr: -2

What do the screens show for `CCOC(=O)c1ccc2nc(Nc3nc4ccc(F)cc4s3)sc2c1`?
RAD52 inh: -9; EWS-Fli inh: 80*; LGR2 antag: 30

Results for CN(C)CCCN1c2ccccc2Sc2ccccc21 ?
RAD54 inh: 10; RAD52 inh: 29; EWS-Fli inh: 5; LGR2 antag: 11; F508del corr: 11*

What do the screens show for `Cc1ccccc1C(=O)N1CCN(c2ccc(NC(=O)c3ccc([N+](=O)[O-])o3)cc2)CC1`?
RAD54 inh: -9; GSIS activator: -5; RAD52 inh: -5; EWS-Fli inh: 61*; LGR2 antag: 1; F508del corr: -3

Results for CC(=O)c1c(O)c2cccc3c2n(c1=O)CCC3 ?
RAD54 inh: 0; GSIS activator: 40*; RAD52 inh: -2; EWS-Fli inh: 9; LGR2 antag: -31; F508del corr: 2

What do the screens show for `O=C1C=CN(C2OC(CO)C(O)C2O)C(=O)C1` (centres undefined)?
GSIS activator: 18; RAD52 inh: -5; EWS-Fli inh: -9; LGR2 antag: -3; F508del corr: 9.7*

Results for Cc1ccc(S(=O)(=O)N2CCOCC2)cc1NC(=O)COC(=O)c1ccc(Cl)nc1 ?
RAD54 inh: -5; GSIS activator: 4; RAD52 inh: -15; EWS-Fli inh: 2; LGR2 antag: -7; F508del corr: 10*

How did CC(C)Cc1nc2n[nH]c(N)c2c2c1CCCC2 do in these assays?
RAD54 inh: 9

Results for CN1/C(=C/C(=O)c2cccs2)Sc2ccccc21 ?
RAD54 inh: 56*

Results for CCOC(=O)C(CC)(CC)C(=O)/C=C/c1ccc(Br)cc1 ?
RAD54 inh: -4; GSIS activator: 65*; LGR2 antag: 35

How did O=C1NC(c2ccc(Cl)cc2)Nc2ccccc21 (centres undefined) do in these assays?
GSIS activator: -4; RAD52 inh: -1; EWS-Fli inh: 15; LGR2 antag: 3; F508del corr: 0

Results for CCc1nc2ccccc2n1CC(C)C(=O)O (centres undefined) ?
RAD54 inh: -6

What do the screens show for `O=C(Nc1ccc(Cl)c(Cl)c1)N[C@@H]1CC[C@H](CCn2cc(C3CCCC3)nn2)O[C@H]1CO`?
GSIS activator: -29; RAD52 inh: 12; EWS-Fli inh: -5; LGR2 antag: 1; F508del corr: 2

What do the screens show for `CCN(CC)C(=O)c1csc(Nc2cccc3ccccc23)n1`?
RAD54 inh: -12; GSIS activator: 2; RAD52 inh: -5; EWS-Fli inh: -7; LGR2 antag: 11; F508del corr: -2

Screening data from PubChem.
